The values below come from PMC4552634, “A New Set of Chemical Starting Points with Plasmodium falciparum Transmission-Blocking Potential for Antimalarial Drug Discovery” (PLoS ONE, 2015).

Molecules are shown by their SMILES. The campaign covered roughly 13,000 compounds. About 3,200 (25%) showed an effect of 50% or more. The list shows a part of the results.

For orientation: % Inhibition means the relative decrease from the control value, in per cent.

This assay relates to P. falciparum stage V gametocytes. Also on record: BacTiter-Glo ATP luminescence viability of purified stage V gametocytes in 384-well plates, per cent inhibition versus DMSO. Particulars: 48 h, 5 µM; inhibitor.
Consider `Cc1cccc2[nH]c(-c3cccc(-c4cccc(NC(=O)c5cnn6cccnc56)c4)c3)nc12` [TCMDC-136867], for which the “% Inhibition” value is recorded as -0.6551%.
`O=C(Cn1c(CCc2cccc(F)c2F)nc(=O)c2ccccc21)N(Cc1ccc(-c2ccc(C(F)(F)F)cc2)cc1)C1CCN(C2=NCCS2)CC1` [TCMDC-136537]: the “% Inhibition” value was found to be 107.4%.
As to `COc1ccc2ncc(F)c(CCN3C[C@H](CNCc4cc(C#N)c5c(c4)OCCO5)[C@H](O)C3)c2n1` [TCMDC-136275], the “% Inhibition” value is recorded as 16.8%.
As for `Cc1cnccc1/C=C/c1cccc(OCCN2CCc3ccc(S(C)(=O)=O)cc3CC2)c1` [TCMDC-135875], the “% Inhibition” value is recorded as 13.2%.
Regarding `CC(C)NCC(=O)Nc1cccc(C(=O)Nc2cccc(C(F)(F)F)c2)c1` [TCMDC-124878], the “% Inhibition” value worked out at 70.58%.
As for `Oc1ccc(-c2nc3c(N4CCN(Cc5ccccc5)CC4)cccc3n2C2CCNCC2)cc1` [TCMDC-132125], the figure is 4.567%.
Turning to `CCc1c(C)c(C#N)c2nc3ccccc3n2c1NCc1ccco1` [TCMDC-124079], the “% Inhibition” value is 78.38%.
In the case of `COC(=O)CCn1c(C2CCN(CC3CCC(NC(=O)/C=C/c4ccc(Cl)c(Cl)c4)CC3)CC2)nc2ccccc21` (stereo not drawn) [TCMDC-140309], the “% Inhibition” value is reported as -7.996%.
For the compound `CC(=O)Nc1ccc(CN2CCC(NC(=O)c3ccc(-c4cccc(OC(C)C)c4)s3)CC2)cc1` [TCMDC-134335], the “% Inhibition” value was 1.059%.
As to `CC(=O)Nc1ncc(C(=O)Nc2cccc(-c3ccc(-c4nc5ccc(F)cc5[nH]4)cc3)c2)s1` [TCMDC-136916], the “% Inhibition” value is -12.2%.
As for `COc1cc2c(C3CCN(CC4CCN(C(=O)/C=C/c5ccc(Cl)c(Cl)c5)CC4)CC3)c[nH]c2cn1` [TCMDC-140246], the figure is -34.41%; as for `Cc1cccc(Cn2ccc3c(N)nc(N)nc32)c1` [TCMDC-137327], 54.63%.
Consider `CCCN(Cc1nnc(-c2cccs2)o1)C(=O)C1COc2ccccc2O1` (centres unmarked) [TCMDC-125333], for which the “% Inhibition” value is on record as 18.28%.
For `COC(=O)c1ccc(CC(C)NCC(O)c2ccc(Cl)c(Cl)c2)cc1` (centres unmarked) [TCMDC-131431], the “% Inhibition” value is on record as 21.35%.
Turning to `COc1cc(CN2CCN(c3ccnc(N(C)C4CCN(C)CC4)n3)CC2)cc(Cl)c1O` [TCMDC-125096], the “% Inhibition” value was -14.35%.
In the case of `Cc1cc(N2CCN(C)CC2)nc2ccc(NC(=O)c3cccc(N(C)C)c3)cc12` [TCMDC-124449], the “% Inhibition” value is listed as 4.693%.
For `COc1ccc2ncc(F)c(CCN3CCC(NCc4cnc5c(c4)NC(=O)CS5)CC3)c2c1` [TCMDC-134490], the “% Inhibition” value was 87.27%.
For the compound `Cc1noc(C)c1-c1cccc(CNCc2ccc(-c3ccc(-c4nc5cc(F)ccc5[nH]4)s3)cc2)c1.O=C(O)C(F)(F)F` [TCMDC-133054], the “% Inhibition” value is given as 12.51%.
On to `COc1ccc(C(C(=O)NC2CCN(C[C@H](O)c3ccnc4ccc(OC)cc34)CC2)N2CCN(c3ccc([N+](=O)[O-])cc3)CC2)cc1` (stereo partly drawn) [TCMDC-140992], for which the “% Inhibition” value came to -4.461%.
`CCC(C)CN1CCCN(c2ccc(NC(=O)c3cccs3)cc2)CC1` (stereo not drawn) [TCMDC-134998]: the “% Inhibition” value was 9.826%.
As for `O=[N+]([O-])c1cccc(CNCC2CCN(Cc3ccc(Cl)c(Cl)c3)CC2)c1` [TCMDC-141206], the figure is 3.652%.
As to `O=C(NCCc1ccc(O)cc1)n1c2ccccc2c2ccccc21` [TCMDC-138166], the “% Inhibition” value was found to be -0.5781%.
On to `Cc1ccc(S(=O)(=O)NC2CCN(CCNC(=O)Nc3cc(C)nc4ccccc34)C2)cc1` (centres unmarked) [TCMDC-136143], for which the “% Inhibition” value is on record as 91.8%.
For `O=C(NCC1CC1)C1CCN(C(c2ccccc2)c2cc(F)cc(F)c2)CC1` (stereo not drawn) [TCMDC-135513], the “% Inhibition” value is reported as 62.39%.
Consider `CC[C@H](C)CNC(=O)c1ccnc(-c2cccc(CN(C)C3CCN(C)CC3)c2)c1` [TCMDC-134243], for which the “% Inhibition” value is recorded as -9.422%.
`COCc1ccccc1C(=O)NCCOc1cc(C)cc(C)c1` [TCMDC-134843]: the “% Inhibition” value came out at -15.71%.
As for `COc1cc2nc(C)nc(Nc3ccc(Oc4ccccc4)cc3)c2cc1OC` [TCMDC-131940], the “% Inhibition” value stood at 0.7535%.
Take `CCc1nc(N)nc(N)c1-c1ccc(C(C)C)cc1` [TCMDC-137368]: the “% Inhibition” value is reported as 11.22%.
With `CCN1CCC(N(Cc2ccc(-c3ccc(C(F)(F)F)cc3)cc2)C(=O)Cn2c(CCc3cccc(F)c3F)nc(=O)c3ccccc32)CC1` [TCMDC-141048], the “% Inhibition” value is recorded as 116.3%.
As for `CC(C)CNCc1cccc(-c2cccc(CN(CCCN3CCN(C)CC3)C(=O)/C=C/c3ccccc3)c2)c1` [TCMDC-140541], the figure is 106.7%; as for `CS(=O)(=O)c1ccc2c(c1)CCN(CCC1CCC(NC(=O)C(=Cc3cccc(C#N)c3)c3ccc(-c4ccccc4)cc3)CC1)CC2` (stereo not drawn) [TCMDC-141427], 78.58%; as for `Cn1cncc1C(=O)Nc1cccc(-c2ccc(-c3nc4ccccc4[nH]3)cc2)c1` [TCMDC-137060], 87.09%.
The value for `CCc1cc2c(cc1OCCN(C)C)N(C(=O)Nc1ccc(-c3ccncc3)c(Cl)c1)CC2` [TCMDC-139214] was 8.963%.
The value for `O=C(Nc1cccc(-c2ccc(-c3nc4ccc(C(F)(F)F)cc4[nH]3)cc2)c1)c1ccncc1` [TCMDC-136967] was -31.79%.
For the compound `CCc1ccc(S(=O)(=O)Nc2ccc(CCN(C)C3CCN(C)CC3)cc2)cc1` [TCMDC-134082], the “% Inhibition” value is 40.08%.
As for `OC(CNCc1ccccc1OCc1ccccc1)c1cc(C(F)(F)F)cc(C(F)(F)F)c1` (centres unmarked) [TCMDC-140300], the figure is -49.16%; as for `O=C(Nc1ccc(-c2nc3ccccc3[nH]2)cc1)c1ccc(N2CCCC2)c([N+](=O)[O-])c1` [TCMDC-124370], 0.2157%; as for `O=C1OC(c2ccccc2)(c2ccccc2)CN1CC1CCN(Cc2ccc(O)c(Cl)c2)CC1` [TCMDC-136312], 3.668%.
On to `CC(C)(C)OC(=O)N1CCN(c2ccccc2NC(=O)c2cccc(C(F)(F)F)c2Oc2ccc(F)cc2)CC1` [TCMDC-140951], for which the “% Inhibition” value is reported as -16.31%.
In the case of `CC1(C)N=C(N)NC(Nc2ccc(F)c(F)c2)=N1` [TCMDC-123533], the “% Inhibition” value is -23.61%.
With `COc1ccc2nc3cc(Cl)ccc3c(NCCN(C)C)c2c1` [TCMDC-139093], the “% Inhibition” value is 54.53%.
As for `CCN(CC)CCN(Cc1ccc(-c2ccc(C(F)(F)F)cc2)cc1)C(=O)Cn1cc(Cc2cnn(C)c2)c(=O)n2nc(-c3ccccc3)cc12` [TCMDC-140690], the figure is 119.2%; as for `c1ccc2c(c1)ncc1c3ccccc3[nH]c21` [TCMDC-131258], -7.104%; as for `CCc1c(C)nc(-n2nc(C)cc2NC(=O)CC(c2ccccc2)c2ccccc2)[nH]c1=O` [TCMDC-124933], -29.94%.
Turning to `Cc1nc(N)nc(N)c1CCCOc1ccc(Br)cc1` [TCMDC-138068], the “% Inhibition” value is on record as -19.95%.
In the case of `CC(C)n1cc(CN2CCCC(C(=O)Nc3cccc(-c4cc5ccccc5[nH]4)c3)C2)cn1` (centres unmarked) [TCMDC-124681], the “% Inhibition” value came to -62.3%.
As for `O=[N+]([O-])c1cccc(NC(=S)N2CCCN(Cc3ccc(F)cc3F)CC2)c1` [TCMDC-141015], the figure is 78.9%; as for `CC(C)c1ccc(S(=O)(=O)N(c2ccc3c(c2)OCO3)C2CCN(Cc3ccccc3)C2)cc1` (centres unmarked) [TCMDC-134099], -69.31%.
As for `CC(Oc1ccc(Cl)cc1)C(=O)N(C)C1CCN(CCCCCNC(=O)/C=C/c2ccc(Cl)c(Cl)c2)CC1` (stereo not drawn) [TCMDC-139989], the figure is -40.26%; as for `COc1ccc(-c2ccc(NC(=O)c3ccc(C#N)cc3)cc2)cc1CN1CCCN(C)CC1` [TCMDC-132517], 41.17%; as for `Cc1nc(N)nc(N)c1OCCCOc1ccccc1Br` [TCMDC-131364], -0.5645%.
Take `CCOC(=O)N[C@@H]1CN[C@@H](C#Cc2cc3c(Nc4ccc(OCc5cccc(F)c5)c(Cl)c4)ncnc3s2)C1` [TCMDC-135402]: the “% Inhibition” value was -37.93%.
Regarding `Cc1ccc(Nc2nc(C)cc(Nc3cccc(NS(C)(=O)=O)c3)n2)cc1` [TCMDC-133449], the “% Inhibition” value was 22.69%.
As for `Cc1ccc(-c2nc(N3CCN(C(=O)c4ccco4)CC3)c3ccc(Cl)cc3n2)cc1` [TCMDC-124781], the figure is 24.46%.
As to `Cc1ccc(NC(=O)c2ccc3nccnc3c2)cc1OC1CCN(Cc2ccc(F)cc2)CC1` [TCMDC-133748], the “% Inhibition” value was -13.13%.
With `COc1ccc(C(=O)N2CCC3(CC2)C(=O)N(CC(=O)NC2CCCCC2)CN3c2ccccc2)c(OC)c1` [TCMDC-125169], the “% Inhibition” value worked out at -35.99%.
On to `CCCCCCOc1ccccc1C(=O)NCCOc1ccc(Cl)cc1` [TCMDC-124012], for which the “% Inhibition” value was determined as -9.249%.
With `CC(C)CC(NC(=O)c1cccc(OCCN2CCOCC2)c1)C(=O)NC(/C=N/NC(=O)c1ccccc1)CCc1ccccc1` (centres unmarked) [TCMDC-135464], the “% Inhibition” value was 15.6%.
The value for `Cc1nnc(NC(=O)c2cn(-c3ccccc3)nc2-c2ccccc2C)o1` [TCMDC-125040] was 22.18%; that for `CC(=O)Nc1ccc(CN2CCC(CNC(=O)c3cc(-c4cccc(C(F)(F)F)c4)cs3)C2)cc1.O=C(O)C(F)(F)F` (stereo not drawn) [TCMDC-134456] was 0.3319%.
For the compound `O=C(Nc1ccccc1)c1cccc(Nc2nccc(Nc3ccc(Oc4ccccc4)cc3)n2)c1` [TCMDC-138561], the “% Inhibition” value is given as 74.26%.
Regarding `COc1cccc(-c2ccc(C(=O)NC3CCN(Cc4ccc(C(C)(C)C)cc4)CC3)s2)c1` [TCMDC-134353], the “% Inhibition” value was -20.06%.
Regarding `O=C(CCCCCCc1ccccc1)Nc1ccc2nc3c(c(NCc4ccccc4)c2c1)CCCC3` [TCMDC-139063], the “% Inhibition” value is 91.52%.
Regarding `Cc1cnc(Nc2cccc(CCN3CCOCC3)c2)nc1NC(C)C` [TCMDC-133533], the “% Inhibition” value is 57.17%.
As to `O=C(Nc1cccc(Cl)c1)OC1CCCN2CCCCC12` (centres unmarked) [TCMDC-132073], the “% Inhibition” value was 14.89%.
Turning to `CC(=O)Nc1ccc2[nH]cc(C3CCN(CCC4CCN(C(=O)/C=C/c5ccc(Cl)c(Cl)c5)CC4)CC3)c2c1` [TCMDC-139854], the “% Inhibition” value worked out at 30.15%.
Consider `O=C(Nc1cccc(-c2nn3ccccc3c2-c2ccnc(Nc3cccc(F)c3)n2)c1)c1c(F)ccc(F)c1F` [TCMDC-135844], for which the “% Inhibition” value was -56.6%.
Consider `Cc1c(-c2cccc(C(C)(C)NCCCN3CCCCC3)c2)cnc(N)c1C` [TCMDC-138284], for which the “% Inhibition” value is given as 76.27%.
As for `Cn1ccnc1CNC(=O)c1ccc(-c2cccc(-c3nc4cc(C(F)(F)F)ccc4[nH]3)c2)cc1` [TCMDC-132357], the “% Inhibition” value is 7.087%.
The value for `CN1CCN(CCCN(Cc2cccc(-c3cccc(CNCc4ccc5c(c4)OCO5)c3)c2)C(=O)CCC2CCCC2)CC1` [TCMDC-140556] was 67.58%.
On to `O=C(CC1NC(=O)c2ccccc21)Nc1ccc(-c2cccc(-c3nc4ccc(C(F)(F)F)cc4[nH]3)c2)cc1` (stereo not drawn) [TCMDC-137092], for which the “% Inhibition” value was -11.47%.
